Bioassay records deposited in PubChem BioAssay by NMMLSC.
RGS4-Gao reg: modulators of RGS4 binding to Galphao, primary screen, biochemical, multiplexed bead flow cytometry | Guanine nucleotide-binding protein G(o) subunit alpha (Homo sapiens), P09471 | actives lie on both sides | binding response (% of control), % at 10 µM | actives 0.33% (n = 220,000); in the data active = binding response below about 49% or above about 150%; inactive = in between;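 note: fluorescent Galphao activated with aluminum fluoride binding bead-coupled RGS4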
Target sequence (P09471 whole entry, looked up): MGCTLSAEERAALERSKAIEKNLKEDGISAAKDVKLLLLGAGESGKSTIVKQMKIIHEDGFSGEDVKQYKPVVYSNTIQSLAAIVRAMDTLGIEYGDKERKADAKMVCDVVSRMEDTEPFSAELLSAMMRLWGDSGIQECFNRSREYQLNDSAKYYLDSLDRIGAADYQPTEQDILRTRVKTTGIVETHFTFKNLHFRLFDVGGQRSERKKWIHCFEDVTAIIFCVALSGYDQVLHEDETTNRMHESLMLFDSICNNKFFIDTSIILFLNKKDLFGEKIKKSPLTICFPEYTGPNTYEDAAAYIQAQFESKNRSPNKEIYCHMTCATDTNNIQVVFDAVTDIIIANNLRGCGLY
RGS16-Gao HTS: modulators of RGS16 binding to Galphao, primary screen, biochemical, human proteins, multiplexed bead flow cytometry; bead-based flow cytometry RGS16-Galphao binding, fluorescence; actives lie on both sides; Regulator of G-protein signaling 16 (Homo sapiens) + Guanine nucleotide-binding protein …; binding response (% of control), % at 10 µM; actives 0.38% (n = 220,000);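 note: Galphao activated by GDP with aluminum fluoride before binding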
Target sequence (O15492 whole entry, looked up): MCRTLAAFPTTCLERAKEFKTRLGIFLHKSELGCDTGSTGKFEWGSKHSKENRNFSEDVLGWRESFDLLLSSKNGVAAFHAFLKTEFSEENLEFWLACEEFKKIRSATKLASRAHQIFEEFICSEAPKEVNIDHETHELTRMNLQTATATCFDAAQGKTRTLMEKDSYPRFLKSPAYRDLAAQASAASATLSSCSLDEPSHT
Target sequence (P09471 whole entry, looked up): as the sequence (P09471 whole entry, looked up) above
RGS8-Gao: RGS8-Galphao binding modulators, primary screen, biochemical, multiplexed bead flow cytometry; AID 1423, 2008; response (percent of control binding), % at 10 µM; Guanine nucleotide-binding protein G(o) subunit alpha (Homo sapiens), P09471; actives lie on both sides; actives 0.34% (n = 220,000); in the data active = response below about 60% or above about 140%; inactive = in between;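 note: Galphao activated as the GDP aluminium fluoride complex binding bead-coupled RGS8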
RGS7-Gao: RGS7-Galphao binding modulators, primary screen, biochemical, multiplexed bead flow cytometry. AID 1439, 2008. binding response (% of control), % at 10 µM. actives lie on both sides. actives 0.35% (n = 220,000); in the data active = binding response below about 49% or above about 150%; inconclusive = no clear call, values can overlap the other calls; inactive = in between;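 note: fluorescent Galphao held in activated GDP-AlF4 state binding bead-coupled RGS7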
GSH fluor: compound fluorescence on glutathione beads, profiling panel, artefact control, biophysical, 488/530 nm, flow cytometry | GSH beads flow cytometry, compound fluorescence 488/530 nm; hits give high values | fluorescence (KMESF) at 10 µM | actives 0.25% (n = 190,000); in the data active = fluorescence above about 89;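 note: glutathione beads carrying GST-tagged Bcl family fusion proteins plus one bare bead set; values are compound well signal with DMSO vehicle wells as background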
Avidin fluor: green autofluorescence of compounds with avidin beads – biophysical, 488/530 nm, flow cytometry, artefact control, profiling panel | compound fluorescence 488/530 nm; hits give high values | fluorescence (KMESF) at 10 µM | actives 0.38% (n = 220,000) | AID 1775, 2009; in the data active = fluorescence above about 47
RGS-Gao: modulators of RGS–Galpha-o binding, primary screen, biochemical, multiplexed beads, flow cytometry, RGS4/7/8/16/19 | shares compounds with RGS16-Gao HTS | multiplexed bead flow cytometry | RGS4–Galpha-o binding response, % at 10 µM | actives 99% (n = 1,600) | AID 1504, 2009;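 note: fluorescently labeled Galpha-o bound to GDP with aluminium fluoride binding biotinylated RGS beads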
Biotin-avidin: disruption of biotin probe capture by avidin, counter-screen for RGS protein interaction modulators, biochemical, flow cytometry, bead-based. shares compounds with RGS16-Gao HTS. streptavidin beads, fluorescein-biotin binding. inhibition, % at 10 µM. 1,700 tested, under 10 active. AID 1783, 2009;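 active = inhibition above 50%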;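 note: median green fluorescence of gated singlet beads compared with DMSO control wells; 0% = DMSO wells and 100% = complete loss of bead fluorescence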
RGS8-Gao confirm: RGS8-Galphao binding modulators, confirmation, biochemical, multiplexed bead flow cytometry, single concentration | shares compounds with RGS16-Gao HTS | bead-based flow cytometry RGS8-Galphao binding, fluorescence; actives lie on both sides | binding response (% of control), % at 10 µM | actives 3% (n = 1,700); in the data active = binding response below about 72% or above about 130%; inactive = in between;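 note: Galphao activated as GDP AlF4 complex before binding bead RGS8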
RGS7-Gao single: RGS7-Galphao binding modulators, confirmation, biochemical, multiplexed bead flow cytometry, single concentration | shares compounds with RGS16-Gao HTS | bead-based flow cytometry RGS7-Galphao binding; actives lie on both sides | actives 7.8% (n = 1,700) | response (percent of control binding), % at 10 µM; in the data active = response below about 75% or above about 130%; inactive = in between;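 note: fluorescent Galphao activated with GDP and aluminum fluoride binding bead-coupled RGS7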
RGS16-Gao single: modulators of RGS16-Galphao protein binding, confirmation, biochemical, single concentration, multiplexed bead flow cytometry; shares compounds with RGS16-Gao HTS; bead-based flow cytometry; actives lie on both sides; response (% of control binding), % at 10 µM; actives 4% (n = 1,700); AID 1838, 2009; in the data active = response below about 74% or above about 130%; inactive = in between;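 note: Galphao activated as the GDP aluminium fluoride complex binding bead-coupled RGS16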
RGS4-Gao confirm: modulators of RGS4-Galphao protein binding, confirmation, biochemical, single concentration, multiplexed bead flow cytometry | shares compounds with RGS16-Gao HTS | actives lie on both sides | binding response (% of control), % at 10 µM | actives 4% (n = 1,700) | AID 1840, 2009; in the data active = binding response below about 74% or above about 130%; inactive = in between
RGS19-Gao single: regulators of RGS19-Galphao binding, confirmation, biochemical, single point, multiplexed bead flow cytometry; shares compounds with RGS16-Gao HTS; bead-based flow cytometry RGS19-Galphao binding; actives lie on both sides; actives 5% (n = 1,700); AID 1841, 2009; response (percent of control binding), % at 10 µM; in the data active = response below about 50% or above about 160%; inactive = in between;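 note: 100% = no compound control and 0% = blank background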
Starred values were filed as active, the others as inactive; i = inactive; ? = inconclusive; / = not tested or not shown; + = active, no number; [ ] = remark or other dose. Only some compounds are listed: those with a hit (about 1.2% of all), similar ones and a draw of the others. Unless noted, the rule behind the calls is not given here.

SMILES	RGS4-Gao reg	RGS16-Gao HTS	RGS8-Gao	RGS7-Gao	GSH fluor	Avidin fluor	RGS-Gao	Biotin-avidin	RGS8-Gao confirm	RGS7-Gao single	RGS16-Gao single	RGS4-Gao confirm	RGS19-Gao single
CCCCC(=O)NC1(C(F)(F)F)NC(=O)N(C)C1=O (configuration not stated)	97	93	101	?	/	9	/	/	/	/	/	/	/
Cc1cccc(-n2cc(-c3ccccc3)c3c(N4CCOCC4)ncnc32)c1	96	94	99	102	61	13	/	/	/	/	/	/	/
Cc1nn(C)c(C(=O)NC2C3CC4CC(C3)CC2C4)c1Cl (configuration not stated)	87	9.8*	63	87	11	5	87*	0	100	94	93	96	93
CC#CC[N+](C)(C)CCCCCCCCCC	170*[activator]	156	115	?	/	47*	/	0	105	107	104	106	107
CCOP(=O)(OCC)C(C)(C)NC(=O)c1cc([N+](=O)[O-])cc([N+](=O)[O-])c1	/	/	/	/	50	/	/	-1	104	105	104	103	92
CCC(=O)N=c1ccn(C2=Nc3ccccc3NC2=C(C#N)C#N)cc1	103	102	100	?	/	9	/	/	/	/	/	/	/
CCOc1ccc(NC(=O)N(CCC(C)C)C2CCN(C(C)=O)CC2)cc1	127	653	153*[activator]	122	28	6	127*	i	101	106	102	102	101
Cc1cccc(NC(=O)c2ccccc2-c2ccccc2)c1	97	98	99	?	17	9	/	/	/	/	/	/	/
Cc1onc(-c2ccccc2Cl)c1C(=O)c1ccccc1	-28*	-16*	7.7*	?	/	-2	/	0	101	104	103	102	100
CN1C(=O)c2ccccc2C(C(=O)NCCCN2CCCC2=O)C1c1c[nH]c2ccccc12 (configuration not stated)	105	102	102	103	6	10	/	/	/	/	/	/	/
Cc1ccc(NC(CC(=O)c2ccccc2)C(=O)O)cc1Cl (configuration not stated)	98	96	98	?	/	4	/	/	/	/	/	/	/
CCCCCOc1ccc(CSC(=N)N)cc1[N+](=O)[O-]	42*	43	65	49*	9	16	/	0	106	109	106	105	107
Cn1c(=O)c2c(=O)cc(N)[nH]c2n(C)c1=O	97	100	77	?	/	7	/	0	100	103	101	102	99
CN(C)C(=O)CSc1nc2ccccc2c(=O)[nH]1	127	109	97	277*[activator]	24	165*	127*	1	102	95	105	101	102
CCn1c(C(=O)N2CCCC(C(=O)O)C2)cc2sccc21 (configuration not stated)	93	24*	71	93	64	4	93*	-1	105	104	109	102	114
O=C(N1CCN(Cc2ccccc2)CC1)C12CC3CC(CC(C3)C1)C2	/	/	/	/	18	/	/	2	100	101	103	104	101
Cc1ccc(-c2nn3c(C)nnc3c3ccccc23)cc1S(=O)(=O)NC(C)(C)CO	103	109	104	104	10	11	/	/	/	/	/	/	/
O=C(OCCN1C(=O)c2ccccc2C1=O)c1cccs1	130	+	140	126	16	6	130*	/	/	/	/	/	/
CC(C)(C)c1ccc(C(=O)NC(Cc2ccccc2)C(=O)O)cc1 (configuration not stated)	102	99	101	98	10	9	/	/	/	/	/	/	/
CCC(C)NC(=O)C1c2cc(OC)c(OC)cc2C(=O)N(C)C1c1ccc(OC)cc1 (configuration not stated)	99	96	100	99	19	34	/	/	/	/	/	/	/
Cc1nc(C(F)(F)F)ccc1C(=O)N1CCCCC1	3.0*	5.8*	31*	?	/	-1	/	0	102	98	103	102	96
COc1c(F)c(F)c(C(=O)Nc2ccc(N3CCN(Cc4ccccc4)CC3)cc2)c(F)c1F	141	449	175*[activator]	128	10	6	141*	-1	98	100	99	99	103
CC(=O)c1ccc(-n2c(SCC(=O)c3c[nH]c4ccccc34)nc3ccccc3c2=O)cc1	179*[activator]	444	113	184*[activator]	12	2389*	/	2	108	110	106	106	97
CC(C)(C)NC(=O)COC(=O)c1ccc(Cl)nc1	/	/	/	/	21	/	/	1	96	64*	77	79	45*
